We go through 113 compounds from PubChem BioAssay AID488890 (Southern Research Specialized Biocontainment Screening …, 2010).

Structures are written as SMILES. In all, about 320,000 compounds went through this assay and about 1,300 (0.41%) were called active. Another 3% or so got no clear call; they are omitted. The rule behind the calls is not given here. Not all results are given here. Measured potencies and affinities stand elsewhere.

This assay in a line: growth inhibition of non-replicating M. tuberculosis (AID 488890).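 Note: plate controls were DMSO cells for no effect and high antibiotic wells for full effect.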 The note with it: Mycobacterium tuberculosis non-replicating, at 25 µM, stronger effect = higher value.
A word on the inhibition: it is the relative decrease from the control value, in per cent. For `CCC1(CC)C(=O)N(C)C(=O)NC1=NC`, the inhibition was -9.72%.
Consider `O=C(N/N=C/c1ccccc1[N+](=O)[O-])c1cccs1`, for which the inhibition was determined as 55.4%.
Turning to `O=[N+]([O-])c1cccc(/C=N\N=C2c3ccccc3-c3ccccc32)c1O`, the inhibition worked out at 22%.
Turning to `O=[N+]([O-])c1cccc(C=Nc2cccc3ccccc23)c1O`, the inhibition amounted to 55.1%.
Turning to `O=C(N/N=C\c1cc2c(cc1[N+](=O)[O-])OCO2)c1cccs1`, the inhibition is 16.5%.
Consider `O=[N+]([O-])c1ccc(O)c(/C=N\N=C2c3ccccc3-c3ccccc32)c1`, for which the inhibition came to 72.8%.
Consider `CN(C)/N=C/c1cc([N+](=O)[O-])ccc1O`, for which the inhibition was -5.98%.
The value for `c1ccc(CN2CCNCC2)nc1` was -22.1%; that for `CCOc1ncccc1C(=O)OCC(=O)N1CCN(S(=O)(=O)c2ccccc2)CC1` was -4.22%.
With `CCOc1ccc(/C=N/OCC(=O)NCc2ccc3c(c2)OCO3)cc1OC`, the inhibition is 13%.
As for `CCNC(=O)CSc1nnc(-c2cccs2)o1`, the inhibition was found to be 61.4%.
`Cc1ccc(S(=O)(=O)Nc2cccc3ncccc23)cc1`: the inhibition was 15.3%.
The figure for `Cc1ccc(S(=O)(=O)Nc2ccnc3ccccc23)cc1` is -9.89%.
Turning to `O=C(NNC1OC(CO)C(O)C(O)C1O)c1cccnc1` (stereo not drawn), the inhibition is -18.5%.
`CCOC(=O)c1c(-n2cnnn2)sc2c1CCCC2`: the inhibition is 0.53%.
With `CCCS(=O)(=O)c1nc(S(=O)(=O)c2ccc(Cl)cc2)c(N2CCC(O)CC2)s1`, the inhibition is 9.91%.
In the case of `CCc1cccc2c(C#N)cn(CC(=O)NCCOC)c12`, the inhibition came out at 2.34%.
The figure for `COC(=O)Cn1cc(C#N)c2ccccc21` is 51.2%; for `CC(C)OC(=O)Cn1cc(C#N)c2ccccc21` it is 17%.
On to `CCOC(=O)Cn1c(-c2ccccc2)cc(SC)c(C#N)c1=O`, for which the inhibition turned out to be 37.8%.
As for `CCn1c(-c2ccccc2)ccc(C#N)c1=O`, the inhibition was -0.3%.
For `CCc1cccc2c(C#N)cn(CC(=O)N3CCOCC3)c12`, the inhibition is -9.31%.
For the compound `Cc1cc(Cl)ccc1OCC(=O)Nc1cccnc1`, the inhibition is 41%.
Regarding `C[C@]12C(=O)N(c3ccccc3)C(=O)N1[C@H]1c3ccccc3OC[C@@H]1[C@H]2c1ccccc1`, the inhibition stood at 79%.
With `Cn1c2ccccc2c2cc(/C=N/NC(=O)c3cc(O)cc(O)c3)ccc21`, the inhibition was -7.45%.
Consider `O=C(O)c1cccc(NS(=O)(=O)/C=C/c2ccccc2)c1`, for which the inhibition was -0.77%.
The figure for `O=C(O)c1ccc(NS(=O)(=O)/C=C/c2ccccc2)cc1` is -4.07%; for `CC(=O)Nc1ccc(NC(=S)NC(=O)C2CCCC2)cc1` it is 30.2%; for `O=C(Nc1ccc(F)cc1)C1CCCCC1` it is 42.2%.
For the compound `OCC1(CCOc2ccccc2)CCN(Cc2ccc3c(c2)OCCO3)CC1`, the inhibition is 14.7%.
The figure for `COC(=O)C(NC(C)=O)(Nc1nc2ccc(S(C)(=O)=O)cc2s1)C(F)(F)F` (stereo not drawn) is -2.55%.
As for `COc1ccc(C(CCNCc2ccc(OC)c(OC)c2)c2ccc(F)cc2)cc1` (stereo not drawn), the inhibition came to 76.8%.
The value for `COc1ccccc1C(CCNCc1ccccc1)c1ccc(OC(C)C)cc1` (stereo not drawn) was 68.5%; that for `O=C(O)c1cc2c(N3CCC(Cc4ccccc4)CC3)ncnc2s1` was 11.8%; that for `c1ccc2c(Cn3ccnc3)cccc2c1` was -22.3%.
The value for `NC1=NC[C@H](Cc2ccc(O)cc2)N1CCc1cccc(F)c1` was 1.77%; that for `CN(C)C1=NC[C@H](Cc2ccccc2)N1CCCC1CCCC1` was 77%.
On to `NC1=NC[C@H](Cc2ccccc2)N1CC1CCCCC1`, for which the inhibition stood at 17%.
On to `NC1=NC[C@@H](Cc2ccc(O)cc2)N1CCc1cccc2ccccc12`, for which the inhibition turned out to be 64.2%.
Turning to `CC(C)C[C@H]1CN=C(Nc2ccccc2)N1CCC1CCCCC1`, the inhibition is 25.8%.
Take `CC(C)C[C@H]1CN=C(Nc2ccccc2)N1CCC1CCCC1`: the inhibition stood at 65.2%.
On to `CCC(=O)N1CCc2cc(S(=O)(=O)N3CCN(c4cc(C)ccc4C)CC3)ccc21`, for which the inhibition was -5.69%.
The figure for `COc1ccc(-c2cn3nc(C)c(C)nc3n2)cc1OC` is -17%; for `Cc1nnc(Sc2c(-c3ccccc3)c3ccc(Cl)cc3[nH]c2=O)s1` it is 31.4%; for `CS(=O)(=O)c1cccc(C(=O)Nc2nnc(C3=COCCO3)o2)c1` it is 22.2%.
`COc1cc(C(=O)Nc2nnc(C3=COCCO3)o2)cc(OC)c1OC`: the inhibition was -6.31%.
The figure for `O=C(Nc1nnc(C2=COCCO2)o1)c1ccc(S(=O)(=O)N2CCCC2)cc1` is 6.48%; for `CN(C)c1ccc(C(=O)Nc2nnc(C3=COCCO3)o2)cc1` it is -3.42%.
As for `COc1ccc(C(=O)Nc2nnc(C3=COCCO3)o2)cc1OC`, the inhibition is -10.9%.
On to `CC(=O)Nc1nnc(C2=COCCO2)o1`, for which the inhibition worked out at 3.17%.
The figure for `O=C(O)CN1C(=O)c2cccc3c(Br)ccc1c23` is 2.53%; for `CCOC(=O)Cn1nnnc1CN(CCc1ccccc1)Cc1cc2cc(CC)ccc2[nH]c1=O` it is -14.2%.
In the case of `COc1ccc(Nc2nc3cc(C)ccc3cc2C#N)c(OC)c1`, the inhibition was -16.1%.
The value for `Cc1cc(NC(=O)Cn2nnc3sc4c(c3c2=O)CCCC4)no1` was 9.47%; that for `CCCn1c(C(C)NC(=O)c2ccccc2)n[nH]c1=S` (stereo not drawn) was 13.1%.
On to `COc1cccc(-c2ccc(NC(=O)C3CCCN(Cc4nccn4C)C3)cc2)c1` (stereo not drawn), for which the inhibition stood at 58%.
The figure for `O=C(Nc1cc(Cl)ccc1-n1cncn1)c1cc(F)c(F)c(F)c1F` is 14%.
As for `COc1cc(/C=C2\SC(=O)N(CC(=O)Nc3ccc(C)cc3)C2=O)cc(Cl)c1OCC(=O)O`, the inhibition is 12.1%.
On to `CCCCNC(=O)Cc1ccc(Br)cc1`, for which the inhibition came to 74%.
For the compound `O=C(NCC1CCN(C(=O)c2ccc([N+](=O)[O-])cc2)CC1)c1ccc([N+](=O)[O-])cc1`, the inhibition came to 4.24%.
The figure for `O=C(NCCCCc1ccccc1)c1ccc(Br)o1` is 45.4%; for `O=C(NCc1cccs1)c1ccccc1` it is 64.8%; for `O=C(NCCNC(=O)c1ccc(Br)o1)c1ccc(Br)o1` it is -3.49%.
The value for `Cc1ccc(CC(=O)NCCCc2ccccc2)cc1` was 21.6%.
In the case of `O=C(NCC1CCCCC1)c1cccc([N+](=O)[O-])c1`, the inhibition turned out to be 69.2%.
The value for `O=C(CCNC(=O)c1ccc([N+](=O)[O-])cc1)NCc1cccs1` was -8.88%; that for `C=CCC[C@@H](Cc1ccc(F)cc1)C(=O)OC[C@@H](Cc1c[nH]c2ccccc12)NC(=O)[C@H](CC=C)CC(=O)N[C@H](CO)Cc1ccccc1` was -0.91%.
Regarding `CCCCOc1ccc(C(=O)OCC(=O)c2c(N)n(C)c(=O)n(C)c2=O)cc1`, the inhibition worked out at 27.4%.
`O=C(NCCCn1ccnc1)c1cccc(Br)c1`: the inhibition is -17.6%.
Consider `COCC(=O)Nc1nc2n(n1)C(c1ccccc1Cl)CC(c1ccc(OC)cc1)N2` (stereo not drawn), for which the inhibition was found to be 24.1%.
As to `COC(=O)c1ccc(CS(=O)(=O)c2ccccc2C)o1`, the inhibition was 2.59%.
`CCCn1c(N)c(C(=O)CSc2nc3ccccc3c(=O)n2Cc2ccccc2)c(=O)[nH]c1=O`: the inhibition came out at 21%.
The figure for `COc1ccc(/C=N/NC(=O)c2ccn[nH]2)cc1Cn1cc([N+](=O)[O-])cn1` is -4.11%.
In the case of `O=C(Nc1ccc(Cl)cn1)c1cc2c(s1)-c1ccccc1OC2`, the inhibition amounted to 27.1%.
In the case of `O=C(NCc1ccccc1)c1ccc(Br)o1`, the inhibition stood at 77.6%.
Turning to `O=C(NCCNC1CCCCC1)c1ccco1`, the inhibition was -9.39%.
The figure for `O=C(CNC(=O)c1ccc(Br)o1)NCc1ccc(F)cc1` is 23.3%.
Regarding `O=C(O)c1ccc(CNC(=O)c2ccc(Br)o2)cc1`, the inhibition amounted to 21.4%.
Regarding `O=C(CNC(=O)c1ccco1)NC1CCCCCC1`, the inhibition was found to be 5.43%.
With `O=C(NCc1ccncc1)c1ccc(Br)o1`, the inhibition turned out to be 12.8%.
Regarding `C=CCn1c(O)c(C(CC)=Nc2cc(OC)ccc2OC)c(=O)[nH]c1=O`, the inhibition worked out at 7.07%.
In the case of `CCNC(=S)NNC(=O)c1ccccc1OC(F)F`, the inhibition was -5.06%.
The figure for `COc1ccc(CC(C(=O)Nc2ccc(OC)cc2)c2nn[nH]n2)cc1` (stereo not drawn) is 8.92%.
In the case of `Cc1cc(=O)oc2cc(NC(=S)NCc3cccnc3)ccc12`, the inhibition was -4.07%.
Regarding `CCCC(=O)c1cc2c(cc1NC(=O)c1ccccc1F)OCCO2`, the inhibition was 4.71%.
Take `CC(=O)N1CCc2c(sc3c2c(=O)n(-c2ccccc2)c(=O)n3Cc2ccccc2Cl)C1`: the inhibition is -8.11%.
The value for `O=C(NCCCn1ccnc1)Nc1ccc2c(c1)OCO2` was -2.69%; that for `Cc1cc(C)c(-c2csc(NC(=O)C3=COCCO3)n2)c(C)c1` was 34.2%; that for `Cc1cc(C)c(NC(=O)C2=COCCO2)c(C)c1` was -16.1%.
For the compound `Cc1nc(-c2ccc(-n3nncc3-c3ccco3)cc2)cs1`, the inhibition worked out at 58.1%.
Regarding `Cc1ccc(C(=O)O/N=C(\N)Cc2cccs2)c(Cl)c1`, the inhibition was 60.4%.
As to `C#CCOCCOCCOCCNc1nc(N2CCN(C(=O)[C@H](CCC(=O)O)n3cc(C(N)CC(C)C)nn3)CC2)nc(N2CCN(C(=O)[C@H](CCC(=O)O)n3cc(C(N)[C@H](C)CC)nn3)CC2)n1` (stereo partly drawn), the inhibition was -2.67%.
With `CCc1nc(CN2CCN(c3cc(C(F)(F)F)ccn3)CC2)c(C)[nH]1`, the inhibition was found to be 20.5%.
On to `CCCCN(CC)CCCNC(=O)c1cc2c(-c3ccc(OC)c(OC)c3)nn(C)c2s1`, for which the inhibition turned out to be 34.8%.
As to `CCN(CC)CCNC(=O)c1cc2c(-c3ccc(Cl)cc3)nn(C)c2s1`, the inhibition stood at 67.4%.
Turning to `Cc1nc(C(=O)N(C)C)nn1-c1ccc(Cl)cc1Cl`, the inhibition is -3%.
Consider `COc1ccc(NC(=O)C2=Cc3ccccc3OC2)cc1`, for which the inhibition was determined as 76.7%.
Take `COc1ccc(C(CNC(=O)CSc2ccc(Br)cc2C)N2CCOCC2)cc1` (stereo not drawn): the inhibition stood at 7.11%.
Take `CCN1C(=O)/C(=C\N(C(C)=O)c2ccccc2)OC1=S`: the inhibition came to 6.17%.
Regarding `CCc1nc(N(CC)CC)c2oc3ccccc3c2n1`, the inhibition came to 25.6%.
The figure for `c1ccc(Oc2nc(-c3cccnc3)nc3ccccc23)cc1` is 18.6%.
On to `Cc1ccc(Oc2nc(-c3cccnc3)nc3ccccc23)c([N+](=O)[O-])n1`, for which the inhibition is -3.06%.
`Fc1ccc(F)c(NC2=NCCCCC2)c1`: the inhibition is -19%.
For `O=C(NNC1=C(C(=O)C(F)(F)F)CCC1)c1ccncc1`, the inhibition amounted to 56.2%.
The value for `COc1ccccc1C(=O)NNC1=C(C(=O)C(F)(F)F)CCC1` was 77.4%.
As to `O=C(NNC1=C(C(=O)C(F)(F)F)CCC1)c1cccc(O)c1`, the inhibition was 58.3%.
On to `O=C(NNC1=C(C(=O)C(F)(F)F)CCC1)c1cccnc1`, for which the inhibition is -16.6%.
`Cc1ccc(CNC(=O)CN(c2ccc(C(C)C)cc2)S(=O)(=O)c2c(C)noc2C)cc1`: the inhibition amounted to 7.31%.
The figure for `Cc1ccsc1/C=N/NC(=O)Cn1nc(C)c([N+](=O)[O-])c1C` is -14.9%; for `COc1ccccc1N1C[C@@H]2C[C@@H](c3ccco3)N3CCC[C@@]23C1=O` it is 14.9%; for `COC(=O)C1=C(N)Oc2cc(C)n(CC3CCCO3)c(=O)c2C1c1ccccc1` (stereo not drawn) it is 2.48%.
Take `Cc1ccnc(NC(=O)C2CCN(S(=O)(=O)c3cccc4nonc34)CC2)c1`: the inhibition turned out to be 9.48%.
The value for `Cc1ccccc1NC(=O)c1cccc(S(=O)(=O)Nc2cccc(C(=O)O)c2)c1` was 19.2%.
